Data published in PubChem BioAssay (NCATS).
Results filed as inconclusive are left out. A number with no mark means an inactive call. Calls of active or inactive are those of the source. The call rests on the fitted dose curve; in most records, active means well fitted inhibition curve with a large enough effect; inconclusive means small, poorly fitted or top-dose-only effect; inactive means no such curve, though single readings can be large or run the other way. Where a SMILES comes first, the peptide text is derived from it. [ ]: non-standard residue; d: D form. ξ: configuration not given here. ξTyr(βOH) = NC(C(=O)O)C(O)c1ccc(O)cc1

System: Zika virus NS2B-NS3 protease (linked construct)
Assay: Primary screen NINDS Rhodamine qHTS for Zika virus inhibitors (AID 1347160); further: nearly all actives have a fitted effect of over 55% in size
Details: purified NS2B-NS3 protease, Rhodamine110 substrate fluorescence; series mostly up to 33.1 µM; activity change, negative = inhibition: at the top concentration
How it was run: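 Purified NS2B-NS3 protease with the NS2B hydrophilic domain joined by a flexible linker (25 nM) in 10 mM Tris-HCl pH 8.0, 0.01% Tween 20, preincubated 15 min at RT with compound; Rhodamine110 peptide substrate 1.5 µM; fluorescence change over 15 min; 4-parameter Hill fit.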
On the % scale 0 is the no-effect control and ±100 the full control effect; potency means the concentration at half of the fitted maximal effect.

Row | Structure (SMILES) | activity change, negative = inhibition | outcome | Potency
1 | COc1cccc(C(=O)NCCNc2nc3cc(C)cc(C)c3cc2C#N)c1 | 23% [at 57.1 µM] | – | –
2 | CC(=O)OC1(C)CC(O)C2(O)C=COC(OC3OC(CO)C(O)C(O)C3O)C12 (centres undefined) | 12.9% | – | –
3 | CCOc1nc2c(N)ncnc2n1CC | – | inactive | –
4 | CC1=CC(=O)CC(C)(C)C1CO[C@@H]1O[C@H](CO)[C@@H](O)[C@H](O)[C@H]1O (some centres undefined) | 12.1% | – | –
5 | C[C@]1(O)CC[C@@H]2C(C(=O)O)=CO[C@@H](O[C@@H]3O[C@H](CO)[C@@H](O)[C@H](O)[C@H]3O)[C@@H]21 | -10.4% | – | –
6 | CCOC(=O)COc1ccc2c(c1)C[C@@H](NC[C@H](O)c1cccc(Cl)c1)CC2 | 214% [at 57.1 µM] | – | –
7 | CC1(C(=O)O)CCCC2(C)C3CCC4CC3(CCC12)CC4C(=O)O (centres undefined) | -12% | – | –
8 | CC(C)=C1C[C@@]2(C)C(=CC1=O)CC[C@@H](O)[C@@H]2C | -1.95% [at 57.1 µM] | – | –
9 | CCCCS(=O)(=O)NC(Cc1ccc(OCCCCC2CCNCC2)cc1)C(=O)O (centres undefined) | -2.22% [at 57.1 µM] | – | –
10 | O=C(C[C@@H]1C(C(=O)O)=CO[C@@H](O[C@@H]2O[C@H](CO)[C@@H](O)[C@H](O)[C@H]2O)/C1=C\CO)OCCc1ccc(O)c(O)c1 | 11.7% | – | –
11 | COC1CC(O[C@H]2CC[C@@]3(C)C(=CC[C@]4(O)C3[C@H](O)[C@@H](O)[C@]3(C)[C@@H]([C@H](C)O)CC[C@@]34O)C2)OC(C)C1OC1CC(OC)C(OC2CC(OC)C(OC3OC(C)C(OC4OC(CO)C(O)C(O)C4O)C(OC)C3O)C(C)O2)C(C)O1 (some centres undefined) | – | inactive [at 15.1 µM] | –
12 | COc1cc(/C=C/C(=O)OC[C@H]2O[C@@H](OC3OC=C(C(=O)O)C4C(O)CC(C)(O)C34)[C@H](O)[C@@H](O)[C@@H]2O)cc(OC)c1O (some centres undefined) | -16.8% [at 15.1 µM] | – | –
13 | CNC(C)C(=O)NC(C(=O)N1CCCC1C(=O)Nc1cccc2ncccc12)C(C)C (centres undefined) | 18.9% [at 57.1 µM] | – | –
14 | N[C@@H](CC(=O)Nc1ccc(Oc2cc(F)c(F)cc2Br)cc1)C(=O)O | -10.7% [at 57.1 µM] | – | –
15 | CN(C)C(=O)C(O)C(Cc1ccccc1)NC(=O)c1cc2cc(Cl)ccc2[nH]1 (centres undefined) | 18.8% [at 57.1 µM] | – | –
16 | CC(=O)O[C@@]1(C)[C@@H]2CC(=C(C)C)C(=O)C[C@@]2(C)CC[C@H]1OC(=O)C1(C)OC1C (some centres undefined) | -6.28% | – | –
17 | COc1cc(O)cc(C)c1C(=O)OC1C(CO)OC(n2ccc(=O)[nH]c2=O)C1OC(C)=O (centres undefined) | 18.6% | – | –
18 | O=C(O)[C@H]1Cc2ccccc2CN1 | 20.2% [at 4.91 µM] | – | –
19 | C/C(=C/CO)CC[C@H]1[C@]2(C)C[C@H](O)CC(C)(C)[C@H]2CC[C@]1(C)O | 0.504% | – | –
20 | CC(C)(O)C1CCC2(C)CCCC(C)(O)C2C1 (centres undefined) | -1.56% [at 57.1 µM] | – | –

Row | Structure (SMILES) | activity change, negative = inhibition | outcome | Potency
21 | CC(C)[C@](O)(c1ccc2cc(OC(F)F)c(OC(F)F)cc2c1)c1cn[nH]n1 | 12.6% [at 57.1 µM] | – | –
22 | C[C@H]1/C=C/C=C/C=C/C=C/C=C/[C@@H](O)[C@H](C(=O)O)[C@H](O)C[C@H](O)CCC[C@H](O)C[C@H](O)C[C@H](O)[C@@H](C)C(=O)O[C@@H]1C | 14.1% [at 15.1 µM] | – | –
23 | C/C=C(\C)C(=O)OC1CC2C(CC=C3CC(OC4CC(OC)C(OC5CC(OC)C(OC6CC(OC)C(OC7CC(OC)C(OC8CC(OC)C(OC9OC(CO)C(O)C(O)C9O)C(C)O8)C(C)O7)C(C)O6)C(C)O5)C(C)O4)CCC32C)C2(O)CCC(C(C)=O)C12C (centres undefined) | -7.52% [at 10.7 µM] | – | –
24 | CC1=CCC[C@@H]2[C@@](C)(CCc3ccoc3)[C@H](C(=O)O)CC[C@@]12C | – | inactive [at 33.1 µM] | –
25 | C[C@@H]1O[C@@H](O[C@H]2[C@@H]3C=CO[C@@H](O[C@@H]4O[C@H](CO)[C@@H](O)[C@H](O)[C@H]4O)[C@@H]3[C@@]3(CO)O[C@@H]23)[C@H](O)[C@H](OC(=O)/C=C/c2ccc(O)cc2)[C@H]1OC(=O)/C=C/c1ccc(O)cc1 | – | inactive [at 15.1 µM] | –
26 | COc1ccc(C2COc3cc(O)ccc3C2)c(O)c1OC (centres undefined) | 10.3% [at 57.1 µM] | – | –
27 | CC1(C(=O)O)CCCC2(C)C3CCC4CC3(CCC12)CC4(O)CO (centres undefined) | – | inactive [at 33.1 µM] | –
28 | COc1ccc2[nH]c(S(=O)Cc3ncc(C)c(OC)c3C)nc2c1 (centres undefined) | 16.1% [at 57.1 µM] | – | –
29 | CC(C)(O)[C@@H]1CC[C@]2(CO)[C@@H](O)CC[C@](C)(O)[C@H]2[C@@H]1O[C@@H]1O[C@H](CO)[C@@H](O)[C@H](O)[C@H]1O | – | inactive [at 33.1 µM] | –
30 | COC(=O)[C@H](O)[C@H]1C(C)(C)[C@H](OC(C)=O)[C@@]2(O)C(=O)[C@]1(C)C1CC[C@]3(C)C(CC(=O)O[C@H]3c3ccoc3)[C@]13O[C@@H]32 (some centres undefined) | 9.88% | – | –
31 | COC(=O)C1=CO[C@@H](O[C@@H]2O[C@H](CO)[C@@H](O)[C@H](O)[C@H]2O)[C@@H]2[C@@H](CO)[C@@H](O)C(O)[C@H]12 (some centres undefined) | 27.4% | – | –
32 | CC(=O)NC1CC(=O)C23C(=O)NC(Cc4c[nH]c5ccccc45)C2C(C)=C(C)C(O)C3/C=C/CC(C)/C=C(/C)C(O)C1O (centres undefined) | 9.77% [at 15.1 µM] | – | –
33 | CC1CC(=O)C2C(O)(C1)CC(O)C13OC1c1c(O)cccc1C(=O)C23O (centres undefined) | 17.2% | – | –
34 | CC1CCC2(NC1)OC1C(O)C3C4CCC5CC(O[C@@H]6O[C@H](CO)[C@@H](O)[C@H](O)[C@H]6O[C@@H]6O[C@@H](C)[C@H](O)[C@@H](O)[C@H]6O)CCC5(C)C4CCC3(C)C1C2C (some centres undefined) | – | inactive [at 15.1 µM] | –
35 | CC(=O)OC1CC(C(C)(C)O)OC2CCC3(C)OC4=C(C(=O)C=C5C(C)C(OC(C)=O)C6(C)C(C)OC546)C(O)C3C12C (centres undefined) | – | inactive [at 15.1 µM] | –
36 | COc1cc(O)c2c(c1)C1(OC2=O)C(C)=CC(=O)C1O (centres undefined) | 10.1% [at 57.1 µM] | – | –
37 | COc1ccccc1CN[C@H]1CCCN[C@H]1c1ccccc1 | 41.8% [at 57.1 µM] | – | –
38 | CC(C)C1NC(=O)CNC(=O)C2CCCN2C(=O)C(Cc2c[nH]c3ccccc23)NC(=O)CNC(=O)C(C(O)c2ccc(O)cc2)NC(=O)CNC1=O (centres undefined) (cyclo(G[ξTyr(βOH)]GWPGV); configuration not given here) | 13% [at 15.1 µM] | – | –
39 | C/C=C/C=C/C=C/C(=O)OC1C=C2C(O)OC(=O)[C@]2(O)[C@@]2(C)CCCC(C)(C)[C@H]12 (some centres undefined) | – | – | 12.6 µM (active)
